In PubChem BioAssay (Tox21):
Several values for one entry are separate records, joined by “and”; a condition that tells them apart may be missing. Equal values may be shown once. Inconclusive results are not listed. Where a structure was tested more than once in an assay, its records may differ in their call. Activity calls are given as the source filed them. Unless noted, calls come from the whole dose curve; as a rule, active = well fitted curve in the direction sought with a large enough effect in the repeat runs; inconclusive = weak or mixed curves; inactive = no such curve, though single readings can be large; an effect the other way counts as inactive or inconclusive.

Columns and labels:
[1] = qHTS assay for small molecules that induce genotoxicity in human embryonic kidney cells expressing luciferase-tagged ATAD5 (AID 651632); note: nearly all actives have a fitted effect of over 15% in size; note: potency is the fitted concentration of half-maximal effect
Procedure, shortened: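 Genotoxicity read-out via ATAD5-luciferase: HEK293T cells, 16 hr compound incubation at 37C, Amplite detection.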

[2] = qHTS assay for small molecule agonists of the p53 signaling pathway - cell viability (AID 651633; calls by dose curve; note: nearly all actives have a fitted effect of over 30% in size; note: potency is the fitted concentration of half-maximal effect)
Procedure, shortened: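 p53RE-bla cells, seeded at 4,000 per well and rested 5 h at 37 C/5% CO2, received compounds in DMSO for 16 h at 37 C. CellTiter-Glo was then added, and luminescence was read after 30 min at room temperature to gauge cytotoxicity.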

[3] = qHTS assay for small molecules that induce genotoxicity in human embryonic kidney cells expressing luciferase-tagged ATAD5 - cell viability (AID 651634; calls by dose curve; note: nearly all actives have a fitted effect of over 25% in size; note: potency is the fitted concentration of half-maximal effect)
Procedure, shortened: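 Live-cell protease activity (CellTiter-Fluor, fluorescence) indicates viability. HEK293T cells with luciferase-tagged ATAD5; 15.5 hr compound treatment at 37C.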

[4] = qHTS assay for small molecule disruptors of the mitochondrial membrane potential - cell viability (AID 720634; calls by dose curve; note: nearly all actives have a fitted effect of over 20% in size; note: potency is the fitted concentration of half-maximal effect)
Procedure, shortened: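 Human hepatoma HepG2 cells were treated for 1 hr with test chemicals, then given m-MPI dye and CellTiter-Glo. Cell viability reflects luminescence proportional to cellular ATP.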

[5] = qHTS assay to test for compound auto fluorescence at 590 nm (red) in HepG2 cells (AID 720674)
Procedure, shortened: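 Rose Bengal sodium served as the red fluorophore standard. HepG2 monolayers (overnight attachment, MEM with 10% FBS) were exposed to test compounds for 1 hr at 37 C and read at Ex 540/Em 590 nm.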

[6] = qHTS assay to test for compound auto fluorescence at 535 nm (green) in HepG2 cells (AID 720675)
[7] = qHTS assay to test for compound auto fluorescence at 460 nm (blue) in HEK293 cells (AID 720678); note: potency is the fitted concentration of half-maximal effect
Procedure, shortened: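 Measured: blue fluorescence (Ex 405/Em 460 nm) of compound-treated HEK293 cells, incubated overnight at 37C with 5% CO2 and scaled to triamterene equivalents.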

[8] = qHTS assay to test for compound auto fluorescence at 590 nm (red) in HEK293 cells (AID 720679)
Procedure, shortened: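 Using HEK293 cells at 2,000 per well, the screen added 23 nL of each compound after cell attachment and incubated overnight (37C, 5% CO2). The plate reader then captured red-label fluorescence, Ex/Em 540/590nm.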

[9] = qHTS assay for small molecule disruptors of the mitochondrial membrane potential (AID 720635); note: potency is the fitted concentration of half-maximal effect
Procedure, shortened: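 HepG2 cells (2,000/well) attached overnight at 37C, then took compound for 1 hr at 37C, 5% CO2. Mito-MPS dye was added for 30 min; fluorescence was read at 490/535 nm (monomers) and 540/590 nm (aggregates).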

[10] = qHTS assay for small molecule agonists of the p53 signaling pathway (AID 651631; calls by dose curve; note: nearly all actives have a fitted effect of over 15% in size; note: potency is the fitted concentration of half-maximal effect)
Procedure, shortened: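 Agonist mode screen using a stably integrated beta-lactamase gene under p53 response elements in HCT-116 cells. Compound exposure lasts 16 h at 37 °C; fluorescence intensity is measured following 2 h FRET substrate loading.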
% is set by controls: 0 for no effect and ±100 for the full control effect; tags give direction and shape of the fitted curve or compound fluorescence and quenching.

O=C1NCC2(CCN(CCc3ccccc3)CC2)O1
inactive: Potency [1] | Potency [2] | Potency [3] | Potency [4] | outcome [5] | Potency [6] | Potency [7] | outcome [8]

CCOc1ccc2c(c1)C(C)=CC(C)(C)N2
inactive: Potency [1] | Potency [2] | Potency [3] | Potency [4] | Potency [9] | Potency [6] | Potency [7] | outcome [8]

O=C(O)c1cc(Cl)cc(Cl)c1
inactive: Potency [1] | Potency [2] | Potency [3] | Potency [4] | Potency [9] | outcome [5] | Potency [6] | Potency [7] | outcome [8]

c1cc(C(c2ccc(OCC3CO3)cc2)C(c2ccc(OCC3CO3)cc2)c2ccc(OCC3CO3)cc2)ccc1OCC1CO1 (stereo not given)
inactive: Potency [1] | Potency [2] | Potency [3] | Potency [4] | Potency [9] | outcome [5] | Potency [6] | Potency [7] | outcome [8]

Cc1cc(Cc2cc(C)cc(C(C)(C)C)c2O)c(O)c(C(C)(C)C)c1
inactive: outcome [5] | Potency [6] | Potency [7] | outcome [8]
active: Potency [10] 30.6 µM | Potency [2] 13.8 µM and 17.2 µM | Potency [3] 61.4 µM and 61.1 µM | Potency [9] 1.23 µM and 1.09 µM

CCCCN(CCO)CCCC
inactive: Potency [1] | Potency [2] | Potency [3] | Potency [4] | outcome [5] | Potency [6] | Potency [7] | outcome [8]

COc1nc(C)nc(Cl)c1NC1=NCCN1
inactive: Potency [1] | Potency [2] | Potency [3] | Potency [4] | Potency [9] | fluorescence, relative to Rose Bengal [5] 0.0093% [at 18.6 µM] | fluorescence, % of fluorescein control [6] -0.17% [at 18.6 µM] | fluorescence, % of triamterene [7] 0.0425% [at 18.6 µM] | fluorescence, % of fluorescent control [8] -0.0076% [at 18.6 µM]

NC(=Nc1ccccc1)Nc1ccccc1
inactive: Potency [2] | Potency [3] | Potency [4] | outcome [5] | Potency [6] | Potency [7] | outcome [8]
active: Potency [1] 15 µM | Potency [9] 3.35 µM and 15.4 µM

Nc1nc2ccccc2[nH]1
inactive: Potency [1] | Potency [2] | Potency [3] | Potency [4] | Potency [9] | outcome [5] | Potency [6] | Potency [7] | outcome [8]

CC(=O)Nc1ccc(C(=O)CCl)cc1
inactive and 30.6 µM (active): Potency [2]
inactive and 24.3 µM (active): Potency [10]
inactive and 27.3 µM (active): Potency [4] | Potency [9]
inactive: Potency [6] | Potency [7] | outcome [8]

CC(C)(O)CCC(C)(C)O
inactive: Potency [1] | Potency [2] | Potency [3] | Potency [4] | Potency [9] | outcome [5] | Potency [6] | Potency [7] | outcome [8]

c1ccc2c(c1)CCCC2C1=NCCN1 (stereo not given)
inactive: Potency [1] | Potency [2] | Potency [3] | Potency [4] | outcome [5] | Potency [6] | Potency [7] | outcome [8]

CC(C)(c1ccccc1)c1ccc(Nc2ccc(C(C)(C)c3ccccc3)cc2)cc1
active: Potency [9] 21.7 µM and 27.3 µM
inactive: Potency [1] | Potency [2] | Potency [3] | Potency [4] | outcome [5] | Potency [6] | Potency [7] | outcome [8]

Nc1cc(S(=O)(=O)O)cc2cc(S(=O)(=O)O)cc(O)c12
inactive: Potency [1] | Potency [2] | Potency [3] | Potency [4] | Potency [9] | outcome [5] | Potency [6] | outcome [8]

NC(Cc1ccc(Cl)cc1)C(=O)O (stereo not given)
inactive: Potency [1] | Potency [2] | Potency [3] | Potency [4] | outcome [5] | Potency [6] | Potency [7] | outcome [8]

OCC(CO)N[C@H]1C[C@](O)(CO)[C@@H](O)[C@H](O)[C@H]1O
inactive: Potency [10] | Potency [2] | Potency [3] | Potency [9] | outcome [5] | Potency [6] | Potency [7] | outcome [8]

Nc1ccc2cc3ccccc3cc2c1
inactive: Potency [2] | Potency [3] | Potency [4] | outcome [5] | Potency [6] | outcome [8]
active: Potency [1] 27.8 µM | Potency [9] 1.39 µM and 1.37 µM | Potency [7] 44.7 µM [fluorescent]

C1COC(NC(C2CC2)C2CC2)=N1
inactive: Potency [1] | Potency [2] | Potency [3] | Potency [4] | Potency [9] | outcome [5] | Potency [6] | Potency [7] | outcome [8]

CCCOC(=O)c1cc(O)c(O)c(O)c1
active: Potency [9] 23.7 µM and 48.3 µM and 48.6 µM
inactive: Potency [1] | Potency [2] | Potency [3] | Potency [4] | outcome [5] | Potency [6] | Potency [7] | outcome [8]

CC1=CC(=O)c2ccccc2C1=O
inactive: Potency [1] | Potency [3] | Potency [6] | Potency [7] | outcome [8]
active: Potency [2] 24.3 µM
inactive and 54.5 µM (active): Potency [4]

CCn1cc(C(=O)O)c(=O)c2cc(F)c(N3CCNC(C)C3)c(F)c21 (stereo not given)
inactive: Potency [10] | Potency [2] | Potency [3] | Potency [9] | Potency [6] | Potency [7] | outcome [8]

CNCCC(Oc1ccc(C(F)(F)F)cc1)c1ccccc1 (stereo not given)
inactive: Potency [3] | outcome [5] | Potency [6] | Potency [7] | outcome [8]
active: Potency [10] 53.8 µM | Potency [2] 60.3 µM

CC[C@@H](N)CO
inactive: Potency [1] | Potency [2] | Potency [3] | Potency [4] | outcome [5] | Potency [6] | Potency [7] | outcome [8]

Nc1cc(Cl)c(-c2cc(Cl)c(N)cc2Cl)cc1Cl
active: Potency [1] 13.7 µM | Potency [2] 61.1 µM and 54.5 µM | Potency [3] 30.6 µM | Potency [4] 48.5 µM and 54.5 µM | Potency [9] 9.68 µM and 13.7 µM
inactive: outcome [5] | Potency [6] | Potency [7] | outcome [8]

N[C@@H]1CONC1=O
inactive: Potency [1] | Potency [2] | Potency [3] | Potency [4] | Potency [9] | outcome [5] | Potency [6] | Potency [7] | outcome [8]

Cc1cccc([N+](=O)[O-])c1C(=O)O
inactive: Potency [1] | Potency [2] | Potency [3] | Potency [4] | Potency [9] | outcome [5] | Potency [6] | Potency [7] | outcome [8]

Clc1ccc2c(c1)C(N1CCNCC1)=Nc1ccccc1O2
inactive: Potency [1] | Potency [2] | Potency [3] | Potency [4] | outcome [5] | Potency [6] | Potency [7] | outcome [8]

O=Nc1ccc(Nc2ccccc2)cc1
active: Potency [10] 27.4 µM | Potency [3] 48.8 µM | Potency [9] 21.8 µM
inactive: outcome [5] | Potency [6] | Potency [7] | outcome [8]

Cc1c(O)cccc1C(=O)N[C@@H](CSc1ccccc1)[C@H](O)CN1C[C@H]2CCCC[C@H]2C[C@H]1C(=O)NC(C)(C)C
inactive: Potency [1] | Potency [4] | outcome [5] | Potency [6] | Potency [7] | outcome [8]
active: Potency [2] 21.1 µM | Potency [3] 21.1 µM and 23.7 µM | Potency [9] 10.6 µM and 7.49 µM

Cc1cccc(O)c1C
inactive: Potency [1] | Potency [2] | Potency [3] | Potency [4] | Potency [9] | outcome [5] | Potency [6] | Potency [7] | outcome [8]

CC[C@H]1CN2CCc3cc(OC)c(OC)cc3[C@@H]2C[C@@H]1C[C@H]1NCCc2cc(OC)c(OC)cc21
inactive: Potency [2] | outcome [5] | Potency [6] | Potency [7] | outcome [8]
active: Potency [10] 0.0387 µM | Potency [3] 168 nM and 194 nM

CC(=O)C1=C(C)[C@@H]2C[C@@]3(C1)[C@H](C)CC[C@H]3C2(C)C
inactive: Potency [10] | Potency [2] | Potency [3] | outcome [5] | Potency [6] | Potency [7] | outcome [8]

CC[C@]1(O)C[C@@H]2CN(CCc3c([nH]c4ccccc34)[C@@](C(=O)OC)(c3cc4c(cc3OC)N(C)[C@H]3[C@@](O)(C(=O)OC)[C@H](OC(C)=O)[C@]5(CC)C=CCN6CC[C@]43[C@@H]65)C2)C1
inactive: Potency [4] | outcome [5] | Potency [6] | Potency [7] | outcome [8]
active: Potency [1] 1.19 µM and 266 nM | Potency [3] 133 nM and 168 nM | Potency [9] 1.88 µM and 944 nM

CC(=O)CC(=O)Nc1ccc2[nH]c(=O)[nH]c2c1
inactive: Potency [1] | Potency [2] | Potency [3] | Potency [9] | outcome [5] | Potency [6] | Potency [7] | outcome [8]

CC(C)(C)c1ccc(O)c(C(C)(C)C)c1
active: Potency [2] 60.9 µM and 48.6 µM | Potency [9] 2.72 µM and 3.06 µM
inactive: Potency [1] | Potency [6] | Potency [7] | outcome [8]

O=C1Nc2ccccc2C1(c1ccc(O)cc1)c1ccc(O)cc1
active: Potency [9] 13.7 µM
inactive: Potency [1] | Potency [3] | Potency [4] | Potency [6] | Potency [7] | outcome [8]

CCN(CC)C(=S)SSC(=S)N(CC)CC
inactive: Potency [4] | outcome [5] | Potency [6] | Potency [7] | outcome [8]
active: Potency [1] 11.9 µM and 61.1 µM and 13.7 µM | Potency [9] 7.7 µM and 7.02 µM
